From PubChem BioAssay (NCATS) come the findings set out here.

Each structure is given as a SMILES string. Records with an inconclusive call do not appear. Where a call stands in place of a potency, no number is given. Active and inactive are the calls of the source. The call rests on the fitted dose curve; in most records, active means well fitted curve in the direction sought with a large enough effect; inconclusive means small, poorly fitted or top-dose-only effect, or another doubt; inactive means no such curve, though single readings can be large; an effect the other way counts as inactive or inconclusive.

Experiment [1] concerns the target Protein phosphatase 1D (Homo sapiens) (UniProt O15297). The experiment in a line: RapidFire Mass Spectrometry qHTS Assay for Modulators of WT P53-Induced Phosphatase 1 (WIP1) (AID 1347424).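 Further: amount of dephosphorylated VEPPL-S-QETFS peptide product formed by WIP1; series mostly up to about 63 µM.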 In a few lines:
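10 nM WIP1 + cpd, 1 h RT; + 2 uM VEPPL-pS-QETFS, 5 min RT; stop 0.5% formic acid; labelled product standard 1 uM; RapidFire MS. Buffer 50 mM Tris pH 7.5, 30 mM MgCl2, 1 mM TCEP.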
A general note: qHTS replaces the single test concentration by a dilution series.

Experiment [2] shares this target. The experiment in a line: Rhodamine-PBP qHTS Assay for Modulators of WT P53-Induced Phosphatase 1 (WIP1) (AID 1347425). The procedure, abridged: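 WIP1 (5 nM final) was preincubated with compound for 1 hour at room temperature. It then dephosphorylated 10 uM VEPPL-pS-QETFS peptide in Tris-HCl pH 7.5 with 30 mM MgCl2. Released Pi was detected by 10 uM Rh-PBP fluorescence (ex 525/em 598 nm) read at 1-min intervals for 11 min, as delta f1 - f0.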

Experiment [3] can be described thus: Primary qHTS for inhibitors of La Crosse Virus (LACV) - induced cell death in SH-SY5Y cells (AID 1508616).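 Further: top concentration of the series differs between compounds; higher means more rescue of cells from virus-induced death.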 In a few lines:
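SH-SY5Y cells (6000/well) plated 24 h, then given compounds by pin transfer and LACV at 0.01 MOI for 6 days at 37C. Viability measured by ATPLite luminescence, normalized to infected DMSO and uninfected DMSO.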

Experiment [4] concerns the target Calcium and integrin-binding protein 1 (Homo sapiens) (UniProt Q99828). In words: Primary qHTS for Identification of Calcium Integrin Binding Protein 1 (CIB1) Competitor (AID 1508620). Further: potency means the concentration at half of the fitted maximal effect. The procedure, abridged: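 CIB1-GST (1 uM final) and compound incubated 15 min at room temperature before adding FITC-alphaIIb peptide tracer (100 nM final). Competition for binding read by fluorescence polarization (ex 480, em 540) after another 15 min at room temperature.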

The nature of experiment [5]: Validation qHTS assay for inhibitors of Activation Induced Cytidine Deaminase (AID): UDG Counterscreen signal (AID 1347427). In a few lines:
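Counterscreen read of UDG activity (2 U/mL, 4/3x) in the FRET deamination format with AID (1 uM, 4/3x), DJC20/DJC23 substrates (250 nM, 4x), 4 h at room temperature. NaOH stop, fluorescence at 560 ex/665 em.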

Experiment [6] deals with Single-stranded DNA cytosine deaminase (Homo sapiens) (UniProt Q9GZX7). The experiment in a line: Validation qHTS assay for inhibitors of Activation Induced Cytidine Deaminase (AID): AID signal (AID 1347429). In a few lines:
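FRET deamination assay: 1 uM AID (4/3x stock) with UDG, compound up to 114 uM, then 250 nM DJC20/DJC23 substrate (4x stock) for 4 hr at room temperature. NaOH added, 30 min; fluorescence read 540/590 nm.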

In experiment [7] the target is Calcium and integrin-binding protein 1 (Homo sapiens) (UniProt Q99828). The experiment in a line: Validation qHTS for Identification of Calcium Integrin Binding protein 1 (CIB1) Competitor (AID 1508618). The procedure, abridged: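 Fluorescence polarization with 1 uM CIB1-GST and 100 nM FITC-alphaIIb peptide in HEPES pH 7.4, NaCl, 5 mM CaCl2, Tween20. Compounds at up to 114 uM final, preincubated with protein 15 min; read after 15 min more at RT.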

For experiment [8] the target is unchanged. In words: Confirmatory qHTS for Identification of Calcium Integrin Binding Protein 1 (CIB1) Competitor (AID 1508617). Further: nearly all actives have a fitted effect of over 65% in size. The procedure, abridged:
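FP competition: CIB1-GST (1 uM final) in 5 mM HEPES pH 7.4, 125 mM NaCl, 5 mM CaCl2, 0.01% Tween20 preincubated 15 min RT with compounds (up to 114 uM), then FITC-alphaIIb peptide (100 nM), 15 min RT; Ex 480/Em 540.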

Protein phosphatase 1D (Homo sapiens), sequence (O15297 whole entry, looked up): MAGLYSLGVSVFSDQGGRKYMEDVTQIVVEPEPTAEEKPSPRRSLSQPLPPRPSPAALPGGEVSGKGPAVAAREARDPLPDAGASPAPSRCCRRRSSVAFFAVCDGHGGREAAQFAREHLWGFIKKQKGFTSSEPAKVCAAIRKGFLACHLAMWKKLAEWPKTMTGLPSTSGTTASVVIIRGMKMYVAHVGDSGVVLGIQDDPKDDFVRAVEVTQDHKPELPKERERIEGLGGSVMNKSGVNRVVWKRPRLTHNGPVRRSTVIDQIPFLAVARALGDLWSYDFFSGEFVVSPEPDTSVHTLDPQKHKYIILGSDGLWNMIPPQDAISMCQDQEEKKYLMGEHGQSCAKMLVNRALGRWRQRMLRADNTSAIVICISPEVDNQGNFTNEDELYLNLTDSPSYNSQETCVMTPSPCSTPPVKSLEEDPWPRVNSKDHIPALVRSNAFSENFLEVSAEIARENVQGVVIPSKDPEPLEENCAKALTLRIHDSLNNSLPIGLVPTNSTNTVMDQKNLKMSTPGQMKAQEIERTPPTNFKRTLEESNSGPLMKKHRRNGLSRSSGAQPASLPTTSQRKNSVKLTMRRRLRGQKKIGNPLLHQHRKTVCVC
Calcium and integrin-binding protein 1 (Homo sapiens), sequence (Q99828 whole entry, looked up): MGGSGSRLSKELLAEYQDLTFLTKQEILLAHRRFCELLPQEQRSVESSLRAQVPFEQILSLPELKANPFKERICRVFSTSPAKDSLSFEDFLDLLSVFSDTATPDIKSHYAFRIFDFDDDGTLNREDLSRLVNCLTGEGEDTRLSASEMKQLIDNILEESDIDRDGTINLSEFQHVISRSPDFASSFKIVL
Single-stranded DNA cytosine deaminase (Homo sapiens), sequence (Q9GZX7 whole entry, looked up): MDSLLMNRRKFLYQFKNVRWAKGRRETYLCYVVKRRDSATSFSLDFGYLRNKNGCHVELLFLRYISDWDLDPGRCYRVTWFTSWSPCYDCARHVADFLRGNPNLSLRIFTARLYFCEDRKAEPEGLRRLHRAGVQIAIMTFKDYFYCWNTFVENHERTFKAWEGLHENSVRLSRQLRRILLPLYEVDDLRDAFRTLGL

On to `CCN(CC)CCNC(=O)COc1ccc(OC)cc1`, for which the Potency entry in experiment [1] and in experiment [4] was “inactive” each time. Moreover, the outcome in experiment [2] and in experiment [3] was inactive.
Consider `CC(C)(C)NCC(O)COc1cccc2c1C[C@H](O)[C@H](O)C2` (some centres undefined), for which the Potency result in experiment [1] and in experiment [4] was “inactive” throughout. The result in experiment [2] and in experiment [3] was inactive.
For `CC(C)(C)NC[C@H](O)COc1nsnc1N1CCOCC1`, the Potency entry in experiment [1] and in experiment [4] was “inactive” in each case. Also, the result in experiment [2], in experiment [5], in experiment [6], in experiment [3] and in experiment [7] was inactive.
As for `Cc1cc(-c2ccccc2)nnc1NCCN1CCOCC1`, the Potency entry in experiment [1] and in experiment [4] was “inactive” each time. For the same molecule, the call in experiment [2] and in experiment [3] was inactive.
Regarding `COc1cc([C@H]2Oc3cc([C@H]4Oc5cc(O)cc(O)c5C(=O)[C@@H]4O)ccc3O[C@@H]2CO)ccc1O`, the Potency result in experiment [1] and in experiment [8] was “inactive” throughout. For the same molecule, the call in experiment [2] and in experiment [3] was inactive. In experiment [4], the Potency is 35.5 µM (active).
Take `O=C(Nc1ccc([N+](=O)[O-])cc1)Nc1ccc([N+](=O)[O-])cc1`: the Potency result in experiment [1] and in experiment [4] was “inactive” each time. The molecule was classed as inactive in experiment [2] and in experiment [3].
With `CCCCCCCCCCCCCCCC(=O)O`, in experiment [1], the Potency result is “inactive”. Besides, the molecule was classed as inactive in experiment [2] and in experiment [3].
On to `CCOC(=O)C(C#N)=C(c1ccccc1)c1ccccc1`, for which the Potency result in experiment [1] and in experiment [4] was “inactive” each time. For the same molecule, the call in experiment [2] and in experiment [3] was inactive.
On to `Cn1c(=O)c2[nH]c(Br)nc2n(C)c1=O`, for which the Potency entry in experiment [1] and in experiment [4] was “inactive” each time. Besides, the molecule was classed as inactive in experiment [2] and in experiment [3].
For `COc1ccc(C(=O)c2ccccc2O)c(O)c1`, the Potency result in experiment [1] is “inactive”. Moreover, the call in experiment [2] and in experiment [3] was inactive.
For `O=C(CN1CCN(Cc2ccc3c(c2)OCO3)CC1)N1c2ccccc2Sc2ccccc21`, the Potency result in experiment [1] and in experiment [4] was “inactive” in each case. Also, the molecule was called inactive in experiment [2] and in experiment [3].
`O=C(N/N=C/c1ccc([N+](=O)[O-])o1)c1ccc(O)cc1`: in experiment [1], the Potency entry is “inactive”. The molecule was called inactive in experiment [2] and in experiment [3].
As for `N[C@H](C(=O)O)[C@@H](O)c1ccc(O)c(O)c1`, the Potency result in experiment [1] and in experiment [4] was “inactive” throughout. For the same molecule, the molecule was called inactive in experiment [2] and in experiment [3].
Regarding `N#CCC(=O)NN`, the Potency entry in experiment [1] and in experiment [4] was “inactive” each time. Further, the molecule was called inactive in experiment [2] and in experiment [3].
On to `Cc1cc(NS(=O)(=O)c2ccc(N)cc2)nc(C)n1`, for which the Potency entry in experiment [1] and in experiment [4] was “inactive” throughout. The molecule was called inactive in experiment [2] and in experiment [3].
`CN(C)CCN1C(=O)c2ccccc2N(C)c2ccccc21`: the Potency entry in experiment [1] and in experiment [4] was “inactive” throughout. Besides, the molecule was called inactive in experiment [2] and in experiment [3].
On to `CN1CCc2cccc3c2[C@H]1Cc1ccc(O)c(O)c1-3`, for which the Potency result in experiment [1] and in experiment [8] was “inactive” throughout. For the same molecule, the result in experiment [2] and in experiment [3] was inactive.
On to `OC[C@H]1O[C@@H](Oc2ccc(O)cc2)[C@H](O)[C@@H](O)[C@@H]1O`, for which the Potency entry in experiment [1] and in experiment [4] was “inactive” throughout. In addition, the result in experiment [2] and in experiment [3] was inactive.
For the molecule `NC1CCN(c2nc3c(cc2F)c(=O)c(C(=O)O)cn3-c2ccc(F)cc2F)C1` (centres undefined), the Potency result in experiment [1] and in experiment [4] was “inactive” each time. Besides, the result in experiment [2] and in experiment [3] was inactive.
Regarding `OC1C(O)C(O)C(O)C(O)C1O` (centres undefined), the Potency result in experiment [1] is “inactive”. Moreover, the outcome in experiment [2] and in experiment [3] was inactive.
As to `C=C[C@H]1CN2CC[C@H]1C[C@H]2[C@H](O)c1ccnc2ccc(OC)cc12`, the Potency result in experiment [1] is “inactive”. The outcome in experiment [2] and in experiment [3] was inactive.
With `C#C[C@]1(O)CC[C@H]2[C@@H]3CCC4=Cc5oncc5C[C@]4(C)[C@H]3CC[C@@]21C`, the Potency entry in experiment [1] was “inactive”. For the same molecule, the outcome in experiment [2] and in experiment [3] was inactive.
Take `COP(=O)(OC)OC(c1ccc(Cl)cc1)P(=O)(OC)OC` (centres undefined): the Potency result in experiment [1] and in experiment [4] was “inactive” throughout. For the same molecule, the outcome in experiment [2] and in experiment [3] was inactive.
For `CC(=O)N[C@@H](CCC(=O)O)C(=O)O`, the Potency entry in experiment [1] and in experiment [4] was “inactive” in each case. The molecule was called inactive in experiment [2] and in experiment [3].
With `CCN(CC)CCNC(=O)c1cc(Br)c(N)cc1OC`, the Potency result in experiment [1] and in experiment [4] was “inactive” in each case. For the same molecule, the result in experiment [2] and in experiment [3] was inactive.
For the molecule `CC(=O)Nc1ccc(OC(=O)c2ccccc2OC(C)=O)cc1`, the Potency entry in experiment [1] and in experiment [4] was “inactive” in each case. Also, the result in experiment [2] and in experiment [3] was inactive.
For the molecule `COc1cc(C(=O)NCc2ccc(OCCN(C)C)cc2)cc(OC)c1OC`, the Potency result in experiment [1] and in experiment [4] was “inactive” each time. Also, the molecule was classed as inactive in experiment [2] and in experiment [3].
Regarding `CCOc1ccc(NC(C)=O)cc1`, the Potency entry in experiment [1] was “inactive”. In addition, the call in experiment [2] and in experiment [3] was inactive.
`CC[C@]12CCCN3CCc4c(n(c5ccccc45)C(=O)C1)[C@@H]32`: the Potency entry in experiment [1] and in experiment [4] was “inactive” each time. Moreover, the result in experiment [2] and in experiment [3] was inactive.
Consider `CC(=O)Nc1ccc(OCC(O)CNC(C)C)cc1` (centres undefined), for which, in experiment [1], the Potency entry was “inactive”. The outcome in experiment [2] and in experiment [3] was inactive.
Turning to `C[C@H]1[C@H]2CC[C@H]3[C@@H]4CC=C5C[C@@H](N(C)C)CC[C@]5(C)[C@H]4CC[C@]23CN1C`, the Potency entry in experiment [1] is “inactive”. Moreover, the call in experiment [2] and in experiment [3] was inactive.
Take `Cc1c[nH]c2ccccc12`: the Potency entry in experiment [1] and in experiment [4] was “inactive” each time. The outcome in experiment [2] and in experiment [3] was inactive.
With `CCCCCCCCNC(C)C(O)c1ccc(SC(C)C)cc1` (centres undefined), the Potency result in experiment [1] and in experiment [4] was “inactive” throughout. The call in experiment [2] and in experiment [3] was inactive.
In the case of `CCCCCCCCCCCCSCCOCCO`, the Potency entry in experiment [1] and in experiment [4] was “inactive” each time. Moreover, the result in experiment [2] and in experiment [3] was inactive.
For `CC(=O)O[C@]1(C(C)=O)CC[C@H]2[C@@H]3C=C(C)C4=CC(=O)CC[C@]4(C)[C@H]3CC[C@@]21C`, the Potency entry in experiment [1] is “inactive”. Further, the call in experiment [2] and in experiment [3] was inactive.
As for `CN1CCN(CCC(=O)N2c3ccccc3Sc3ccc(C(F)(F)F)cc32)CC1`, the Potency result in experiment [1] is “inactive”.
On to `Nc1ccc(S(=O)(=O)NCc2ccccc2)cc1`, for which the Potency result in experiment [1] and in experiment [4] was “inactive” each time. For the same molecule, the call in experiment [2] and in experiment [3] was inactive.
